Z-score data for 40 molecules are collected here from PubChem BioAssay AID1963822 (ICCB-Longwood Screening Facility, Harvard Medical School, 2024).

Hit rate of the full screen: of about 55,000 compounds, about 90 (0.2%) were called active. How the calls were made is not given here. The list comes from a sample in which actives are over-represented; it also holds similar structures and randomly drawn compounds.

The assay in a line: anaerobic choline-dependent bacterial growth inhibition – minimal medium, absorbance (AID 1963822). The note with it: Gram-negative bacterium anaerobic choline minimal medium.
The mark [1] stands for this setting: measured here: choline growth z-score, timepoint 1, stronger effect = lower value.

As to `O=S(=O)(Cc1ccccc1)N1CCCC1c1ccc(Cl)cc1` (stereo not given), the z-score runs as follows: (stronger effect = lower value) -0.27 (inactive); under setting [1], -0.13.

Regarding `Clc1ccc(C(CNc2nn3cnnc3c3ccccc23)N2CCCCC2)cc1` (stereo not given), the z-score reads like this: (stronger effect = lower value) -0.12 (inactive); under setting [1], -0.1.

`COc1cc(OC)cc(C(=O)Nc2nc(CC(=O)Nc3ccc(OC)c(OC)c3)cs2)c1`: the z-score reads like this: (stronger effect = lower value) -0.43 (inactive); under setting [1], -0.34.

As to `COC(=O)CSc1nc2cc(-c3ccccc3)sc2c(=O)n1C`, the z-score reads like this: (stronger effect = lower value) 0.31 (inactive); under setting [1], 0.31.

Turning to `Cc1ccc(/C=C/c2nn3c(-c4ccoc4C)nnc3s2)cc1C`, the z-score (stronger effect = lower value) is -0.03 (inactive) and the z-score under setting [1] is 0.36.

Consider `CCN(CC)C(=O)CSc1nnc2c3ccccc3nc(-c3ccccc3)n12`, for which the z-score runs as follows: (stronger effect = lower value) 2.11 (inactive); under setting [1], 1.21.

For the molecule `CC(C)c1nnc(-c2cc3ccccc3n2CC(=O)N(C(C)C)C(C)C)o1`, the z-score is, setting by setting: (stronger effect = lower value) -0.44 (inactive); under setting [1], 0.05.

As to `CCN(CCCNC(=O)c1cccn2c(=O)c3ccccc3nc12)c1cccc(C)c1`, the z-score is, setting by setting: (stronger effect = lower value) 1.29 (inactive); under setting [1], 1.6.

On to `CC(C)CSc1nn(C)c2nc3c(c(=O)n12)C(C)(C)Cc1ccccc1-3`, for which the z-score is 0.12 (inactive) (stronger effect = lower value) and -0.98 under setting [1].

As for `O=C(NC1CC1)c1snc(-c2ccccn2)c1NC(=O)C1CC1`, the z-score is, setting by setting: (stronger effect = lower value) 0.58 (inactive); under setting [1], 1.01.

In the case of `CN1CCN(S(=O)(=O)c2ccc3c(c2)C(C)(C)CN3CC(=O)N2CCCC2)CC1`, the z-score by setting is: (stronger effect = lower value) 1.07 (inactive); under setting [1], 0.91.

For `CN(C)C(=O)c1cc2c(s1)CCC(C(=O)N(C)C)C2` (stereo not given), the z-score (stronger effect = lower value) was 0.34 (inactive) and the z-score under setting [1] came out at 0.33.

Consider `CC(C)C(=O)N1CCN(c2ccc(Nc3c4c(nc5nc(-c6ccccc6)nn35)CCCC4)cc2)CC1`, for which the z-score is -0.12 (inactive) (stronger effect = lower value) and 0.82 under setting [1].

On to `Cc1ccc(C(C)C)c(OC(C)C(=O)Nc2onc3c2CCCC3)c1` (stereo not given), for which the z-score was -0.74 (inactive) (stronger effect = lower value) and -0.51 under setting [1].

Consider `Cc1nc(-c2csc(S(=O)(=O)N3CCCC(C(=O)N4CCCCC4)C3)c2)no1` (stereo not given), for which the z-score is, setting by setting: (stronger effect = lower value) 0.63 (inactive); under setting [1], -0.32.

In the case of `Cc1nc(-c2cc(S(=O)(=O)N3CCN(c4ccccc4F)CC3)c(C)s2)cs1`, the z-score was 1.43 (inactive) (stronger effect = lower value) and 0.83 under setting [1].

For `CCc1ccc(NS(=O)(=O)c2cc(-c3nc(C(C)C)cs3)cs2)cc1`, the z-score reads like this: (stronger effect = lower value) -0.41 (inactive); under setting [1], 0.54.

Turning to `Cc1[nH]nc2c1C(C(=O)c1cccc(Cl)c1)CC(=O)N2` (stereo not given), the z-score reads like this: (stronger effect = lower value) 0.36 (inactive); under setting [1], 0.1.

With `Cc1ccc2c(c1)c1c(n2CC(O)CNCc2ccccc2)CCCC1` (stereo not given), the z-score (stronger effect = lower value) was -2.96 (active) and the z-score under setting [1] was -0.69.

As to `CCC(C)(C)NC(=O)CN(C)S(=O)(=O)c1cc2c(cc1Cl)NC(=O)CO2`, the z-score was 0.45 (inactive) (stronger effect = lower value) and -0.29 under setting [1].

As to `COc1ccc2nc(-n3nc(C)c4c3NC(=O)CC4c3ccsc3)sc2c1` (stereo not given), the z-score is -2.13 (active) (stronger effect = lower value) and -0.51 under setting [1].

For the molecule `O=C(Cc1nnc(NC(=O)Nc2cccc(Cl)c2)s1)NCc1ccccc1`, the z-score is 0.49 (inactive) (stronger effect = lower value) and 0.9 under setting [1].

With `COc1ccc(-n2nnc3c(N4CCN(C(=O)CC5CCCC5)CC4)ncnc32)cc1`, the z-score reads like this: (stronger effect = lower value) -0.34 (inactive); under setting [1], 0.31.

For `COc1ccc(NC(=O)c2cccc(-c3nc(-c4ccc(F)cc4)no3)c2)cc1OC`, the z-score is -1 (inactive) (stronger effect = lower value) and -0.62 under setting [1].

Consider `CCN1CCN(C(=O)c2cc(C)n(CCN3CCCC3)c2C)CC1`, for which the z-score is -1.12 (inactive) (stronger effect = lower value) and -1.13 under setting [1].

With `COC(=O)Cn1nc2c(-c3nc(-c4ccc(Cl)cc4)no3)cccn2c1=O`, the z-score by setting is: (stronger effect = lower value) -0.55 (inactive); under setting [1], -1.3.

Consider `CCc1nc(-c2ccc(C(=O)NCC(=O)Nc3ccc(Cl)cc3)cc2)no1`, for which the z-score (stronger effect = lower value) was -0.03 (inactive) and the z-score under setting [1] came to -0.94.

Turning to `COc1ccc(C2N=C(Nc3ccc(C(C)C)cc3)Nc3nc(C)cc(=O)n32)cc1OC` (stereo not given), the z-score is 0.3 (inactive) (stronger effect = lower value) and -0.84 under setting [1].

As for `O=C(NCCc1cnc[nH]1)c1ccc(Cn2c(SCc3ccc(F)cc3)nc3cccnc32)cc1`, the z-score (stronger effect = lower value) is -0.7 (inactive) and the z-score under setting [1] is -0.94.

For `CCOC(=O)c1cnn(CCOC(=O)COC)c1NC(=O)COC`, the z-score by setting is: (stronger effect = lower value) 0.06 (inactive); under setting [1], 0.2.

For the molecule `COC(=O)c1cc(S(=O)(=O)N2CCCC2C(=O)N2CCc3ccccc32)cn1C` (stereo not given), the z-score reads like this: (stronger effect = lower value) -0.38 (inactive); under setting [1], -0.18.

Take `COc1ccc(-c2cc(Oc3cccc(C(=O)NC4CCCCC4)c3)ncn2)cc1`: the z-score by setting is: (stronger effect = lower value) 1.55 (inactive); under setting [1], 1.41.

For the molecule `CCC1Oc2cc(S(=O)(=O)N3CCCC(C(=O)N4CCc5ccccc54)C3)c(C)cc2NC1=O` (stereo not given), the z-score reads like this: (stronger effect = lower value) 0.06 (inactive); under setting [1], -0.03.

`CCC(=O)NCCc1nc2cc(NC(=O)C3CCCCC3)ccc2n1C`: the z-score by setting is: (stronger effect = lower value) -0.79 (inactive); under setting [1], -0.11.

As for `COc1ccc(Cn2c(CCC(=O)Nc3cccc(C)c3C)nc3cccnc32)cc1`, the z-score runs as follows: (stronger effect = lower value) 0.59 (inactive); under setting [1], 0.56.

Consider `Cc1ccc(-n2cc(C(=O)O)c3ccccc3c2=O)cc1`, for which the z-score was 1.03 (inactive) (stronger effect = lower value) and 0.91 under setting [1].

For `O=C(Nc1ccccc1F)C1CC(=O)N(CCc2c[nH]c3ccc(F)cc23)C1` (stereo not given), the z-score is -0.07 (inactive) (stronger effect = lower value) and 0.17 under setting [1].

As to `COC(=O)CC1=CC(=O)N(CC(=O)Nc2ccc(C)cc2Br)c2ccccc2N1`, the z-score is, setting by setting: (stronger effect = lower value) 0.27 (inactive); under setting [1], 0.25.

With `O=C(c1cc2cc(Cl)ccc2[nH]1)N1CCCN(c2ccc(=O)n(-c3ccccc3)n2)CC1`, the z-score by setting is: (stronger effect = lower value) -1.08 (inactive); under setting [1], -1.54.

As to `CC(C)c1nnc2ccc(N3CCN(C(C)C)CC3)nn12`, the z-score is 0.55 (inactive) (stronger effect = lower value) and -2.47 under setting [1].
